From the supplement of paper PMC3334620
Whole data set: some 33,000 sequences, median “E-score (-0.5 to 0.5)” near -0.015, cut for the highest 2% near 0.3. Shown is part of a subset that was picked to be rich in the highest values.

Molecular target: T1, Abf1 (UniProt P14164)
T1 sequence: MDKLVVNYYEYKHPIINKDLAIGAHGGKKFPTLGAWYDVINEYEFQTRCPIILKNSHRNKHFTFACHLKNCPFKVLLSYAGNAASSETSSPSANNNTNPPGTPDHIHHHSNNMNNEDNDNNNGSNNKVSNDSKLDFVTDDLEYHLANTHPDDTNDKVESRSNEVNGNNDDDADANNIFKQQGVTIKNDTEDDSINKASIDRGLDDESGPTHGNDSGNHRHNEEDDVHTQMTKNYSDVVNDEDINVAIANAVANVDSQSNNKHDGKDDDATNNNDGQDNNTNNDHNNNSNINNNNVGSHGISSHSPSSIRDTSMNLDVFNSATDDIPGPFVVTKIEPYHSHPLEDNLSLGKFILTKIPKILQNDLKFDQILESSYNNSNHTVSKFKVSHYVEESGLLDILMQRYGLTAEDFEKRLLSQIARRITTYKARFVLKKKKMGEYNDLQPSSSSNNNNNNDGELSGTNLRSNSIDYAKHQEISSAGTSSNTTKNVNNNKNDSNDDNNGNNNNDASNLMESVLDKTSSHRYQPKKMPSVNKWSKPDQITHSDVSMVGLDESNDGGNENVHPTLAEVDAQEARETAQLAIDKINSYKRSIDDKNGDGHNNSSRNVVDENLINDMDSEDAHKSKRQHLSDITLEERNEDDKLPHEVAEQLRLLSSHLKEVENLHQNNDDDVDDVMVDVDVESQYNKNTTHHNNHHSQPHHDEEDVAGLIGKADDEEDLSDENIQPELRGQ
Experiment: PBM E-score (8-mer binding enrichment) (E-score (-0.5 to 0.5)); higher = stronger / more preferred TF binding
Settings: protein concentration: 200 nM; construct: GST-full length
Protocol: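 Universal 'all 10-mer' protein binding microarrays (Agilent AMADID 015681) probed with GST-tagged S. cerevisiae TFs (full-length or DBD) made by in vitro transcription/translation (PURExpress), about 100-200 nM. Bound TF was detected with fluorescent anti-GST. Each ungapped 8-mer (which stands for itself and its reverse complement) is scored by the PBM enrichment score (E-score), a modified Wilcoxon-Mann-Whitney statistic from -0.5 to +0.5, computed with the Universal PBM Analysis Suite. Scale: above 0.35 generally sequence-specific binding.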

Row | Sequence | PBM E-score
1 | ATACGACA | 0.296
2 | GCGATAAA | 0.241
3 | GGCGTCAA | -0.206
4 | ATCGTGCA | 0.282
5 | CGTGACAA | 0.375
6 | GCACCCAA | -0.239
7 | AGGGAACT | -0.244
8 | AGAGTGAT | 0.387
9 | GCCACGAA | 0.0988
10 | AAAGTATA | 0.101
11 | GGTCGTAC | 0.212
12 | ATGTCATG | 0.349
13 | AGCACTGG | -0.168
14 | CAGAATTC | 0.0421
15 | AGGTTAAG | -0.128
16 | CACAGTTA | 0.164
17 | AGACATTA | -0.0164
18 | GGGCTACC | -0.186
19 | CTACGTAC | 0.297
20 | TGTAACAA | 0.0346
21 | AGCCGTTC | -0.0626
22 | CCGGATGA | -0.024

Row | Sequence | PBM E-score
23 | ATAAACCA | 0.0453
24 | CTTATGTC | 0.00318
25 | ACCGATAT | 0.0499
26 | ACCCTACT | -0.231
27 | GATTATTA | 0.0366
28 | AATATCGT | 0.398
29 | ACCAGTGG | -0.261
30 | TCTCTGCA | 0.0379
31 | GACGAACA | 0.253
32 | ACGCGCCT | -0.0785
33 | ATAAGATG | 0.201
34 | CGATATCC | 0.17
35 | CTCGTCAA | 0.0916
36 | AAAATCAC | 0.352
37 | CTCACCAC | -0.0754
38 | AAGATATA | 0.162
39 | GGGAACCA | -0.249
40 | ACTCTTAA | -0.0406
41 | GATCACTA | 0.389
42 | CGAGCGGC | -4e-05
43 | TCATGTCA | 0.332
44 | CGAGACTC | 0.0667

Row | Sequence | PBM E-score
45 | TCATATGA | 0.101
46 | CGTTACAG | -0.0224
47 | TCAAACAA | -0.127
48 | AGCTTGAC | -0.245
49 | GCGTAGAA | 0.0196
50 | GCTATCCA | 0.00713
51 | AAAATGGC | 0.0419
52 | ATCTATTC | 0.114
53 | AAGTCCCC | -0.149
54 | TCAGTCCA | -0.171
55 | GATGATGC | 0.152
56 | GGTATAAC | 0.0343
57 | CACAACCC | -0.194
58 | GAATATCA | 0.334
59 | TATACATA | 0.0494
60 | CGGAAGAG | -0.212
61 | TATTATAA | 0.121
62 | CAGTGACC | 0.132
63 | ACGATGAC | 0.264
64 | AGTGGATC | -0.0658
65 | CCTAAATC | 0.154
66 | GATCACCC | 0.261

Row | Sequence | PBM E-score
67 | TCAATAGA | -0.172
68 | CGCCCGCG | -0.0644
69 | CTAGGAAG | -0.18
70 | GTTCCGGA | -0.0188
71 | AAATGATT | 0.275
72 | CGTACCGA | 0.232
73 | ATACGACG | 0.341
74 | CTGGACCC | -0.279
75 | CCAACAGG | -0.363
76 | ATCTACGA | 0.233
77 | AATGACGC | 0.106
78 | AACCCTAA | 0.00952
79 | CATCATGA | 0.298
80 | AGGTGAGA | 0.0141
81 | ATCGCATC | 0.0782
82 | ATCGCCAC | 0.275
83 | CGTTCGAC | 0.122
84 | CACGAAAA | 0.31
85 | AAGTCACT | 0.304
86 | CGCCGCGA | 0.0127
87 | CGGAGACG | 0.0614
88 | AACGTGAA | 0.057

Row | Sequence | PBM E-score
89 | CATCAGAC | -0.02
90 | CGTAAATC | 0.131
91 | CTCGACAA | -0.0758
92 | AGTACGAT | 0.106
93 | AAAATGAT | 0.387
94 | GCCTTACC | -0.255
95 | CACTGAGA | -0.104
96 | ACGAAGAA | 0.288
97 | TAAGACTA | -0.0858
98 | ATTTATCC | 0.317
99 | AAATGACA | 0.358
100 | AATATCAG | 0.119
101 | CGTACGAC | 0.417
102 | TTCGTCAA | 0.151
103 | TAGTGACA | 0.414
104 | ACGACCAA | 0.182
105 | ATGTCACA | 0.282
106 | AGGCGGTC | -0.166
107 | GGTTAACA | -0.138
108 | GGAAGTGA | 0.329
109 | AAGACAAT | 0.138
110 | ATTACGTG | 0.176
